# According to the supplement of paper PMC12067093, “Discovery and optimisation of a covalent ligand for TRIM25 and its application to targeted protein ubiquitination” (Chemical Science, 2025):
# Targets with the largest changes are over-represented here; the source holds about 21,000 in all.
# Compound: Cc1cc(ccc1-c1ccccc1)C(=O)N1CCCN(CC1)C(=O)CCl [compound 10]
# Test: probe-labelled cysteine peptide fold change vs DMSO (competition) (log2 fold change); higher = less target engagement (more negative = stronger competition)
# Conditions: THP-1, incubation time: 4 h
# 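Further: competitive profiling in live THP-1 cells: cysteine peptides tagged with an iodoacetamide desthiobiotin (IA-DTB) probe, intensity after compound treatment relative to DMSO-treated cells.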
# Sequence of UniProt Q8NHJ6 (Q8NHJ6 whole entry, looked up): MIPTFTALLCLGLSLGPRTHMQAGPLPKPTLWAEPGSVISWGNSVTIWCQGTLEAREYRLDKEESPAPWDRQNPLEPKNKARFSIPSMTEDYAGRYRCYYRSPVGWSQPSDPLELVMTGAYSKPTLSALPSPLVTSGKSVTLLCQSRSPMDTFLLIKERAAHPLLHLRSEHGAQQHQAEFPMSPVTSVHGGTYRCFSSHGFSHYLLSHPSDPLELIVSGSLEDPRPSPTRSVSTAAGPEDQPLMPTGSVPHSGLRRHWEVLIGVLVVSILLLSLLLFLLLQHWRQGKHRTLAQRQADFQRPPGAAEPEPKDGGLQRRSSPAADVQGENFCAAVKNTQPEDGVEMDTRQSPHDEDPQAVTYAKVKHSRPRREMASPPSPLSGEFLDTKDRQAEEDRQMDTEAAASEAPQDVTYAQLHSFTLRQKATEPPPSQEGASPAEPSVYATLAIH
# Sequence of UniProt Q9HCC0 (Q9HCC0 whole entry, looked up): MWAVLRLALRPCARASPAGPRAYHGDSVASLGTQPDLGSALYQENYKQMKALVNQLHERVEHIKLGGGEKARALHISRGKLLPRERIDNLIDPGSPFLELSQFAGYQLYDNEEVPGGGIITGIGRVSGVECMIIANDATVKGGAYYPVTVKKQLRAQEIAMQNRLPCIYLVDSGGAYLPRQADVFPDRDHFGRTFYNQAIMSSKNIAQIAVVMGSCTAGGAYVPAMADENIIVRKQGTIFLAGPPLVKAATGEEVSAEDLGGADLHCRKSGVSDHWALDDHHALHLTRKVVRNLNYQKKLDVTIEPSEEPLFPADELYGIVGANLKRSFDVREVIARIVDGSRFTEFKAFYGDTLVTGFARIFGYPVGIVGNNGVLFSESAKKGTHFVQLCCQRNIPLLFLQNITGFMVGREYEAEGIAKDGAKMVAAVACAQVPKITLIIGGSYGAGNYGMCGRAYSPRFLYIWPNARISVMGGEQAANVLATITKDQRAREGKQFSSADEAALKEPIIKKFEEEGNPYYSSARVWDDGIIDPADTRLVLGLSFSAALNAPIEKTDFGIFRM
# Sequence of UniProt P25205 (P25205 whole entry, looked up): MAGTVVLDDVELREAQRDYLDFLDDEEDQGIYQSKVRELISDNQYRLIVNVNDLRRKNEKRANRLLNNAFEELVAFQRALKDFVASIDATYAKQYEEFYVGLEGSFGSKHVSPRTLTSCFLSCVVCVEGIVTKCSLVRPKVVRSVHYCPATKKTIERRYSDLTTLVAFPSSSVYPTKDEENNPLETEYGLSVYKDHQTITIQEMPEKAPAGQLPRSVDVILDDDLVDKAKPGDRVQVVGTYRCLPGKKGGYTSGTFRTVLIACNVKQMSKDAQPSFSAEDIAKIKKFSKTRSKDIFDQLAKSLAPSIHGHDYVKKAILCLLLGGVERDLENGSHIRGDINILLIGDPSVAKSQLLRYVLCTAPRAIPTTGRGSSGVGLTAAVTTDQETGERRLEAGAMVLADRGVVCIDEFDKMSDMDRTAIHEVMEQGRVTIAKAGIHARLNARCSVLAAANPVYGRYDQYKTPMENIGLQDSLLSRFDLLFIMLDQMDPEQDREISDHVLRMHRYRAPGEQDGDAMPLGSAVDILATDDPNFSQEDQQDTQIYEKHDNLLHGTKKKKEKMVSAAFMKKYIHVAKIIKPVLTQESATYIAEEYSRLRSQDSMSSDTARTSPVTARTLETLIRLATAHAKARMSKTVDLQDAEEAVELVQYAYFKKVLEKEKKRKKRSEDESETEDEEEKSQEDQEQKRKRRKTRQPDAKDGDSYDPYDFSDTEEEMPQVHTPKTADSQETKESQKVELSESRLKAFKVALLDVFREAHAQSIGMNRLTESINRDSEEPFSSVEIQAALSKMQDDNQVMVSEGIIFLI
# Sequence of UniProt P33991 (P33991 whole entry, looked up): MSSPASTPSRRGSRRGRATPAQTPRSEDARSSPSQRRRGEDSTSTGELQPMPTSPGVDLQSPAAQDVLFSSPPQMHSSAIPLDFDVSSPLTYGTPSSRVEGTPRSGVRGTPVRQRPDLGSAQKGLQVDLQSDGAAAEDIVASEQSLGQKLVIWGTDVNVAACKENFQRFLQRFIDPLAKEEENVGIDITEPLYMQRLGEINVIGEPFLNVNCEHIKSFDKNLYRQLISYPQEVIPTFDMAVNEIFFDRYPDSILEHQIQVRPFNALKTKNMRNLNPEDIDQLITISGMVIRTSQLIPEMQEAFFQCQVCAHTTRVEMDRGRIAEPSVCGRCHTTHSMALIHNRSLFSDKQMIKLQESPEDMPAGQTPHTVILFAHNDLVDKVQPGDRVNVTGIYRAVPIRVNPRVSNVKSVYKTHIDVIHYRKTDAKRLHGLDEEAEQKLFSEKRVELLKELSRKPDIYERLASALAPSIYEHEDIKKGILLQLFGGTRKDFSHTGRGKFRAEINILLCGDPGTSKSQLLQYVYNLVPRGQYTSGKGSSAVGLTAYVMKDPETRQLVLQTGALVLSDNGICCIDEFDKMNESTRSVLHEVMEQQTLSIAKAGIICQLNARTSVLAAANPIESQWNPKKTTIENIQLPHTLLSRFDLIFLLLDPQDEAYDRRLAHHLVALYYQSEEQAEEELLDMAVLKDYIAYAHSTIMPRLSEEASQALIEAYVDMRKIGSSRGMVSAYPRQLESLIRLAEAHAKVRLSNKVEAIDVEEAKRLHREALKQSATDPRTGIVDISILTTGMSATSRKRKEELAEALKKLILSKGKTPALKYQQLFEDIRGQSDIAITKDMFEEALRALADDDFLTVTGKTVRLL
# Sequence of UniProt Q9Y3A3 (Q9Y3A3 whole entry, looked up): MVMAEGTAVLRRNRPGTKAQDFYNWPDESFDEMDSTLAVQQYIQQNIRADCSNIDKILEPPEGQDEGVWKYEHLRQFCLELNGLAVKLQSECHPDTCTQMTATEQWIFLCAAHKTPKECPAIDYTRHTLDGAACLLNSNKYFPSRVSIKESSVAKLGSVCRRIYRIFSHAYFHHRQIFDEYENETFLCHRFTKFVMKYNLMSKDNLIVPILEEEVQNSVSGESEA
# Sequence of UniProt P49916 (P49916 whole entry, looked up): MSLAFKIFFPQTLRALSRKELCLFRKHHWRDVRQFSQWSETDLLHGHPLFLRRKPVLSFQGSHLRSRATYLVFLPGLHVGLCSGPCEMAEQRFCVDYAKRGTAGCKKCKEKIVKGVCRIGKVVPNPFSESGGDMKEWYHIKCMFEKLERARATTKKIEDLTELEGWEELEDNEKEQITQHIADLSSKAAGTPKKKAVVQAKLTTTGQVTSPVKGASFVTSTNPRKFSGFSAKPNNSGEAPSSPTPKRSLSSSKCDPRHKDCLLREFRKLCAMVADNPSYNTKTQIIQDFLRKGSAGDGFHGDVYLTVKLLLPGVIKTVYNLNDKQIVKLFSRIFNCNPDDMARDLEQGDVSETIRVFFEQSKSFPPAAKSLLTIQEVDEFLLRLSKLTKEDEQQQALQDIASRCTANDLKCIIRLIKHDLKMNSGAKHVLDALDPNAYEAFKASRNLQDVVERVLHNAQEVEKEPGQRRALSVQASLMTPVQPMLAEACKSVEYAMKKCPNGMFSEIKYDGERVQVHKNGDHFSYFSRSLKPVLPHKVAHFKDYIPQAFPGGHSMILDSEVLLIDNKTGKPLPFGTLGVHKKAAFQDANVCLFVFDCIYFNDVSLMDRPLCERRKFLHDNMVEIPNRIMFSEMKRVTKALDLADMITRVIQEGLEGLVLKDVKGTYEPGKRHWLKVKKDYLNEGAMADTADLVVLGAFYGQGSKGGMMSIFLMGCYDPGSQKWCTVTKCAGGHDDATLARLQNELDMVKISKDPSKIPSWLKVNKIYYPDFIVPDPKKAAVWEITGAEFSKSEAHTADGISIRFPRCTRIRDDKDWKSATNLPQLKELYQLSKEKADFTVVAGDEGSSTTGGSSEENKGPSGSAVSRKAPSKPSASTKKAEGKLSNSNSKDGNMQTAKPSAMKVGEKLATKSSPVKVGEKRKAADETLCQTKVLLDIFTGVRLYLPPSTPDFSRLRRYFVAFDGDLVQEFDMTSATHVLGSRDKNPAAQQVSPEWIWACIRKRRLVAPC
# Sequence of UniProt P43243 (P43243 whole entry, looked up): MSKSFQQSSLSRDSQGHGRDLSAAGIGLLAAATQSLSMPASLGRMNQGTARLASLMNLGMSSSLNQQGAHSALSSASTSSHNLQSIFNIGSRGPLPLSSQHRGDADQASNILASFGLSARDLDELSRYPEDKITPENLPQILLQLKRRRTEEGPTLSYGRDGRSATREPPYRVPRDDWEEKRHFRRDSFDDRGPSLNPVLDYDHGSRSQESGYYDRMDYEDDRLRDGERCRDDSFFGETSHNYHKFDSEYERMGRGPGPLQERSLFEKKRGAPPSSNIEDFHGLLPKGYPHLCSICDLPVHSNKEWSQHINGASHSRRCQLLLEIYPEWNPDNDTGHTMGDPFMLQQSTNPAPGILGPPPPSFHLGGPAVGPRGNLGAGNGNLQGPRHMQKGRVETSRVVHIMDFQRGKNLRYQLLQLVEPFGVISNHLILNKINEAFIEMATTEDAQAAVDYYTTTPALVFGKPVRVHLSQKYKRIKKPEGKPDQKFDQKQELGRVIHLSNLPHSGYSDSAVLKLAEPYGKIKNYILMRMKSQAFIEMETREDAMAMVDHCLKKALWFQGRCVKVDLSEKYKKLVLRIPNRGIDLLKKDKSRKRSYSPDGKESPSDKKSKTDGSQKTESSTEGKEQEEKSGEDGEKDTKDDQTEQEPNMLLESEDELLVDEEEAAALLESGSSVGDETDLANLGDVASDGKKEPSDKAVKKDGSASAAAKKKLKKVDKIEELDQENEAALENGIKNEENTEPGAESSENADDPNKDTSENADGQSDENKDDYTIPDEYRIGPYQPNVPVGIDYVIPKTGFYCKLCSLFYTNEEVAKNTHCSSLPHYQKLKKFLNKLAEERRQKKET
# Sequence of UniProt Q9Y333 (Q9Y333 whole entry, looked up): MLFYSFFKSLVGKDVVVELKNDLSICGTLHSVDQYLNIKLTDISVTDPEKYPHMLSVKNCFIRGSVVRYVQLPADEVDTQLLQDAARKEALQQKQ
Target,probe-labelled cysteine peptide fold change (10 µM),probe-labelled cysteine peptide fold change (50 µM)
MFN1_Q8IWA4_513_LCSDFQEDIVFR (UniProt Q8IWA4),-0.0991,0.451
MED13_Q9UHV7_681_NQCLSAIASDAEQEPK (UniProt Q9UHV7),0.327,0.0925
LIMS1_P48059_193_MGVPICGACR (UniProt P48059),-0.104,-0.269
LRRFIP1_Q32MZ4_456_CMVEVPQELETSTGHSLEK (UniProt Q32MZ4),-0.167,-0.23
LRRC47_Q8N1G4_367_LHEDLCEK (UniProt Q8N1G4),-0.211,-0.0285
LENG8_Q96PV6_584_SLCMVK (UniProt Q96PV6),-0.193,-1.09
LIMS3_P0CW19-2_136_YCEHDFQMLFAPCCHQCGEFIIGR<|>LIMS1_P48059_74_YCEHDFQMLFAPCCHQCGEFIIGR (UniProt P48059+P0CW19),0.212,0.138
LPIN3_Q9BQK8_443_SLRDPNPEHEPEPTLDTVDTIALSLCGGLADSR (UniProt Q9BQK8),-0.112,0.0613
METAP2_P50579_263_IIDCAFTVTFNPK (UniProt P50579),0.171,0.0277
MOB4_Q9Y3A3_134_HTLDGAACLLNSNK (UniProt Q9Y3A3),-1.14,-3.77
MYH9_P35579_988_KLEEEQIILEDQNCK (UniProt P35579),-0.0561,-0.0225
MPI_P34949_289_GDCVECMACSDNTVR (UniProt P34949),0.0622,-0.0489
LILRB4_Q8NHJ6_330_SSPAADVQGENFCAAVK (UniProt Q8NHJ6),-0.385,-0.214
MMS19_Q96T76_750_ELLELSCCHSCPFSSTAAAK (UniProt Q96T76),-0.103,-1.11
MCMBP_Q9BTE3_249_VYEDWDCFK (UniProt Q9BTE3),-0.042,-0.0294
MYCBP2_O75592_3241_DTICELCGESHPYPVTYHMR (UniProt O75592),-0.0846,-0.18
MTMR10_Q9NXD2_70_LICSNFK (UniProt Q9NXD2),-0.125,-0.103
LMAN1_P49257_230_NDYEFCAK (UniProt P49257),0.239,0.703
MRPS30_Q9NP92_393_NICWGTQSK (UniProt Q9NP92),-0.226,-0.187
LIMK1_P53667_84_YGESCHGCSEQITK (UniProt P53667),0.0187,-0.262
LSM2_Q9Y333_26_DVVVELKNDLSICGTLHSVDQYLNIK (UniProt Q9Y333),0.0504,-0.543

Target,probe-labelled cysteine peptide fold change (10 µM),probe-labelled cysteine peptide fold change (50 µM)
MMS19_Q96T76_331_REVFQTASERVEAEGLAALHSLTACLSR (UniProt Q96T76),-0.452,0.0397
MYCBP2_O75592_3392_MPCLYLQTLAR (UniProt O75592),-0.0844,-0.345
MCM5_P33992_355_AIACLLFGGSRK (UniProt P33992),-0.159,-0.759
MAZ_P56270_424_VHSQGPHHVCELCNK (UniProt P56270),0.033,-0.236
MAK16_Q9BXY0_39_NEYSLTGLCNR (UniProt Q9BXY0),0.173,-0.348
MYBL2_P10244_147_SCWTEEEDRIICEAHK (UniProt P10244),0.166,-0.335
MFSD14A_Q96MC6_465_HCGSHSHPHNTQAPGEAK (UniProt Q96MC6),-0.39,-1.11
LRCH3_Q96II8_148_NQLSTLPVHLCNLPLK (UniProt Q96II8),0.138,0.0632
MGAT2_Q10469_386_KTCRPSTQSAQIESLLNNNK (UniProt Q10469),-0.194,-0.657
MICALL1_Q8N3F8_597_GSSGPQPAKPCSGATPTPLLLVGDR (UniProt Q8N3F8),-0.17,-0.459
MRPS18A_Q9NVS2_186_DNVCYSR (UniProt Q9NVS2),-0.0735,-0.099
MCMBP_Q9BTE3_325_LQHINPLLPACLNK (UniProt Q9BTE3),-0.451,-1.87
MYH9_P35579_671_CIIPNHEKK (UniProt P35579),-0.188,-1.18
LRRK2_Q5S007_1187_FSCIPEAILNLPHLR (UniProt Q5S007),-0.0375,-0.109
MTMR3_Q13615_473_CPVFLQWLDCVHQLQR (UniProt Q13615),-0.0651,0.044
MCRS1_Q96EZ8_84_CSGSEPSSSEK (UniProt Q96EZ8),-0.0254,-0.104
MMTAG2_Q9BU76_103_EDFAEVCKR (UniProt Q9BU76),-0.168,-0.321
MTMR6_Q9Y217_214_CLEDEHLLQAISK (UniProt Q9Y217),-0.103,-0.217
MRC2_Q9UBG0_187_IYGSEEDLCALPYHEVYTIQGNSHGKPCTIPFK (UniProt Q9UBG0),-0.0343,-0.784
MIB1_Q86YT6_103_CAECTNYDLCTVCYHGDK (UniProt Q86YT6),0.0824,-0.0966
MRI1_Q9BV20_168_VTVLTHCNTGALATAGYGTALGVIR (UniProt Q9BV20),0.147,0.0771

Target,probe-labelled cysteine peptide fold change (10 µM),probe-labelled cysteine peptide fold change (50 µM)
MCM2_P49736_406_DAILLADLVDSCK (UniProt P49736),-0.0605,0.3
MADD_Q8WXG6_1489_LINMTYCPK (UniProt Q8WXG6),-0.139,-1.56
LRR1_Q96L50_5_LHCEVEVISR (UniProt Q96L50),-0.12,0.0535
MBD2_Q9UBB5_111_GRPPSGGSGLGGDGGGCGGGGSGGGGAPR (UniProt Q9UBB5),-0.142,-1.1
MTHFD1L_Q6UB35_906_YTQQGFGNLPICMAK (UniProt Q6UB35),-0.063,-0.0614
MSTO1_Q9BUK6_347_LCSSPVSMVHLADMLSFCGK (UniProt Q9BUK6),0.0999,0.248
LRRC40_Q9H9A6_227_HLDCNSNLLETIPPELAGMESLELLYLRR (UniProt Q9H9A6),-0.229,-0.459
MRPL35_Q9NZE8_150_EFVFCNK (UniProt Q9NZE8),-0.362,-0.257
MCM4_P33991_328_IAEPSVCGR (UniProt P33991),0.0169,-0.0125
LRPPRC_P42704_571_YCQEPR (UniProt P42704),0.261,0.6
MCU_Q8NE86_191_TLVQQLYTTLCIEQHQLNK (UniProt Q8NE86),0.0411,-0.0406
MORC3_Q14149_671_NDAVILPSCVEAEAK (UniProt Q14149),-0.296,-0.0456
LGALS3_P17931_173_VIVCNTK (UniProt P17931),0.0884,-0.00184
MRPL37_Q9BZE1_104_DQACYIFHHR (UniProt Q9BZE1),0.0327,-0.253
MSI1_O43347_167_VCEIHFHEINNK<|>MSI2_Q96DH6_168_VCEIHFHEINNK (UniProt Q96DH6+O43347),0.163,0.236
MDN1_Q9NU22_2158_CLGEGGK (UniProt Q9NU22),-0.171,-1.54
MCM3_P25205_119+123+126_TLTSCFLSCVVCVEGIVTK (UniProt P25205),-0.0216,-1.13
LPP_Q93052_524_SLDGIPFTVDAGGLIHCIEDFHKK (UniProt Q93052),-0.0384,-0.452
MCM2_P49736_584_GVCLIDEFDK (UniProt P49736),0.0289,0.142
MTHFD1_P11586_236_GEWIKPGAIVIDCGINYVPDDKKPNGR (UniProt P11586),-0.116,-1.23
MPP1_Q00013_454_KLQEAFDQACSSPQWVPVSWVY (UniProt Q00013),-0.0366,-0.104

Target,probe-labelled cysteine peptide fold change (10 µM),probe-labelled cysteine peptide fold change (50 µM)
LRRC8A_Q8IWT6_768+776_GNRLECLPVELGECPLLK (UniProt Q8IWT6),-0.106,-0.0226
MCM5_P33992_221_CVDFQTLK (UniProt P33992),0.05,-0.397
MMADHC_Q9H3L0_261+262_HLGFSVDDLGCCK (UniProt Q9H3L0),-0.412,-1.16
LONP1_P36776_909_AGVTCIVLPAENKK (UniProt P36776),-0.00288,-0.138
LIMD1_Q9UGP4_401_LSPTSLVHPVMSTLPELSCK (UniProt Q9UGP4),-0.0884,-0.436
MATR3_P43243_230_CRDDSFFGETSHNYHK (UniProt P43243),0.00308,-0.311
MTMR14_Q8NCE2_131_FVCPVILFK (UniProt Q8NCE2),-0.00849,-0.0865
MYCBP2_O75592_3263_QAHPGCGR (UniProt O75592),0.0855,0.00399
MACF1_Q9UPN3_5309_DCDVQGLEHDMEEINAR (UniProt Q9UPN3),0.0885,0.126
MAK16_Q9BXY0_17_QFCSFK (UniProt Q9BXY0),-0.115,-0.166
LIG3_P49916_929_KAADETLCQTK (UniProt P49916),-0.152,-1.24
MAGT1_Q9H0U3_87_QCVVCK (UniProt Q9H0U3),-0.137,0.464
MCCC2_Q9HCC0_267_AATGEEVSAEDLGGADLHCR (UniProt Q9HCC0),-0.421,-1.1
MACF1_Q9UPN3_3109_EIACGAQSEPFPCMTPRPEGLHYQESDGK (UniProt Q9UPN3),-0.348,-0.619
MRC2_Q9UBG0_201_YDNQWFHGCTSTGR (UniProt Q9UBG0),-2.14,-2.04
MYADM_Q96S97_279_SRDVSCSR (UniProt Q96S97),1.07,1.22
MTA3_Q9BTC8_109_CSVALLNETESVLSYLDK (UniProt Q9BTC8),0.791,0.971
MDN1_Q9NU22_3195_ELLCQLLTSLHHFVGEGESK (UniProt Q9NU22),-0.696,-1.2
MYCBP2_O75592_505_CLHACGISLFDLEK (UniProt O75592),0.122,0.236
LYSMD2_Q8IV50_106_LFTNDCIFLK (UniProt Q8IV50),-0.192,-1.77
